Bioassay records deposited in PubChem by National Center for Advancing Translational Sciences (NCATS).
Shown are actives, neighbours in structure and some others; about 10% of the full set was active somewhere.
RORgamma inh: qHTS for inhibitors of ROR gamma transcriptional activity; Nuclear receptor ROR-gamma (Mus musculus), P51450; Drosophila S2 Gal4-RORgamma UAS-luciferase reporter, 20 h; 310,000 tested, 5.4% active; Potency, µM (titrated, usually from 53.6 µM), without a hit: at the top dose activity change, negative = inhibition, usual class: inhibitors; also: % is scaled to controls: 0 for no effect and ±100 for the full control effect; nearly all actives have a fitted effect of over 60% in size
Target sequence (P51450 whole entry, looked up, the tested form may be a part): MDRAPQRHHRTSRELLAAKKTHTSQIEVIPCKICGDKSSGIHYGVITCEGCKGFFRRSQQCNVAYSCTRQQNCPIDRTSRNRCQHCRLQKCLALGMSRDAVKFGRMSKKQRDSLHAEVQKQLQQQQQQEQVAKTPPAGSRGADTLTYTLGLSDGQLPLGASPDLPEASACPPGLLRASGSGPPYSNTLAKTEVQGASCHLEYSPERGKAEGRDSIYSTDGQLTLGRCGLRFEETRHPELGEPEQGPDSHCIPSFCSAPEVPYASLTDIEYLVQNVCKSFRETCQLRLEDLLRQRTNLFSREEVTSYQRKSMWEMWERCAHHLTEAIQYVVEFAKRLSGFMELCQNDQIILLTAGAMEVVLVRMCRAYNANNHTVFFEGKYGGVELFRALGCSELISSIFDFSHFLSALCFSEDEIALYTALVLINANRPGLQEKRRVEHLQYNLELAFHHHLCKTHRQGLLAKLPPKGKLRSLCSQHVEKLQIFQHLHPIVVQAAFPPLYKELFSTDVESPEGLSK
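Drosophila S2 cells stably expressing Gal4-DBD/mouse RORγ fusion under metallothionein promoter plus UAS-luciferase; compound 1 h, then 700 uM CuSO4 induction for 20 h at ambient temperature; inhibition read as reduced luminescence.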
SW480 rereplic: A quantitative high throughput screen for small molecules that induce DNA re-replication in SW480 colon adenocarcinoma cells. Potency, µM (titrated, usually from 46.1 µM), for the others: at the top dose re-replication activation, actives largely listed as activators. 340,000 tested, 1.8% active. SW480 DNA re-replication, Hoechst DNA content imaging, 48 h. AID 624297, 2012; also: % of control where 0% means no effect; nearly all actives have a fitted effect of over 55% in size
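Hoechst fluorescence of nuclei (405 nm excitation, 500-530 nm emission) measured by plate-scanning imager after 48 hr compound exposure at 37 C; re-replication scored as increased number of nuclei with elevated intensity.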
VP16 counter: VP16 counterscreen qHTS for inhibitors of ROR gamma transcriptional activity | Drosophila S2 Gal4-VP16 UAS-luciferase, luminescence, 20 h | Potency, µM (highest dose often 53.6 µM), inactives show at the top dose activity, negative = inhibition, actives largely listed as inhibitors | 310,000 tested, 3.5% active;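 also: Gal4-VP16 expression switched on by copper sulfate through the metallothionein promoter; % is scaled to controls: 0 for no effect and ±100 for the full control effect; nearly all actives have a fitted effect of over 50% in size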
KB-V1 MDR tox: qHTS assay for MDR1-selective chemotherapeutics: Primary screen using the drug-selected MDR subline cells KB-V1. KB-V1 MDR cells viability, CellTiter-Glo, 72 h. Potency, µM (doses to about 46.1 µM), usual class: cytotoxic. 400,000 tested, 3.4% active. AID 1347076, 2019; also: % is scaled to controls: 0 for no effect and ±100 for the full control effect; nearly all actives have a fitted effect of over 60% in size
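KB-V1, DMEM (no phenol red) + 10% FBS; cpd pin-transferred, titration series; 72 h, 37 degrees C; CellTiter-Glo, luminescence. Data normalized, curve-fit.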
MCF10A rereplic: A quantitative high throughput screen for small molecules that induce DNA re-replication in MCF 10a normal breast cells; MCF 10A DNA re-replication, Hoechst nuclear intensity, 48 h; 350,000 tested, 2.9% active; Potency, µM (titrated, usually from 46.1 µM), without a hit: at the top dose activity, positive = re-replication, actives largely listed as activators; AID 624296, 2012; also: % of control where 0% means no effect; nearly all actives have a fitted effect of over 50% in size
KB-3-1 cytotox: qHTS assay for MDR1-selective chemotherapeutics: Primary screen using the parental adenocarcinoma cell KB-3-1; KB-3-1 viability, CellTiter-Glo ATP luminescence, 72 h; Potency, µM (doses to about 46.1 µM), actives largely listed as cytotoxic; 400,000 tested, 1.4% active; AID 1347075, 2019; also: % is scaled to controls: 0 for no effect and ±100 for the full control effect; nearly all actives have a fitted effect of over 60% in size
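Cytotoxicity measured as CellTiter-Glo luminescence after 72 h at 37 C. Compound titrations were pinned onto drug-naive KB-3-1 parental adenocarcinoma cells grown in DMEM with 10% FBS, and normalized data fitted to concentration-response curves.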
* marks the source's active call; other numbers are inactive results; i = inactive; ? = inconclusive; . = no result shown; [ ] = another dose, or the depositor's remark. Calls follow the shape of the dose curve; as a rule, active = well fitted curve in the direction sought with a large enough effect; inconclusive = small, poorly fitted or top-dose-only effect, or another doubt; inactive = no such curve, though single readings can be large; an effect the other way counts as inactive or inconclusive. Potency is read from the fitted curve at half-maximal effect.

SMILES	RORgamma inh	SW480 rereplic	VP16 counter	KB-V1 MDR tox	MCF10A rereplic	KB-3-1 cytotox
CNC(=O)/C(C#N)=C/c1c(N2CCN(C)CC2)nc2c(C)cccn2c1=O	0%	?	6%	i	-4%	i
CCCN(CCC)C(=O)Cn1c(=O)n(Cc2ccc(C(=O)NCCc3ccc(Cl)cc3)cc2)c(=O)c2ccccc21	.	.	.	i	.	i
COc1cc(C2c3cc4c(cc3OC(NCCc3ccccc3)C2C)OCO4)cc(OC)c1OC (stereo not given)	.	1µM*	.	2.9µM*	1µM*	4.1µM*
CCCc1ccc(-c2cc(C(=O)NCCc3ccc(S(N)(=O)=O)cc3)c3ccccc3n2)cc1	36%	8%	-11%	i	19%	i
Cc1sc(NC(=O)c2cccnc2)nc1-c1ccccc1	1%	-1%	4%	i	-3%	i
CCOC(=O)c1ccc(OCC2c3cc(OC)c(OC)cc3CCN2C(=O)Cc2ccc(F)cc2)cc1 (stereo not given)	.	.	.	i	.	i
Cc1ccc(S(=O)(=O)Nc2ccc3cc([N+](=O)[O-])ccc3c2[N+](=O)[O-])cc1	.	-1%	.	?	?	?
CCOC(=O)Nc1sc2c(c1C(=O)OCC)CCC2	8%	1%	12%	i	11%	i
COc1ccc(-c2nc3ccc(C)cn3c2Cc2ccsc2)cc1OC	.	.	.	23µM*	.	i
C=CCNc1nc(NC2CCN(C)CC2)c2cc(OC)c(OC)cc2n1	.	.	.	i	.	?
CC(C)OC(=O)c1cccc(NC(=O)Cn2nnc3sc4c(c3c2=O)CCCC4)c1	.	.	.	i	.	i
CCOC(=O)CN1N=C(/C=C/c2ccc(C)cc2)CCC1=O	?	14%	9%	5.8µM*	13%	5.2µM*
CC(C)c1ccccc1OCC(O)CN1CCN(S(=O)(=O)c2ccc([N+](=O)[O-])cc2)CC1 (stereo not given)	42%	27%	-17%	?	8%	6.5µM*
CCOc1ccc(N2C(=O)CC(N)C2=O)cc1 (stereo not given)	1.1µM*	?	3.2µM*	?	18µM*	i
COC(=O)CCC(=O)Nc1cc(S(=O)(=O)Nc2ccc(Cl)cc2)ccc1N1CCOCC1	43%	.	6%	i	1%	i
Cc1ccc(/C=C2\SC(=S)N(CCCC(=O)NC3CCCC3)C2=O)cc1	1.6µM*	-5%	?	i	-2%	i
CCOc1ccc(NC(=O)COc2ccc(S(=O)(=O)NC3CCCCC3)cc2)cc1	.	.	.	?	.	i
Cc1ccc(C(=O)Nc2cccc(C(=O)NCc3ccco3)c2)cc1	8%	2%	-2%	i	11%	3.3µM*
COCCNc1nc(-c2ccoc2)nc2ccccc12	10%	.	5%	.	.	.
COc1ccc(-c2cc(C(=O)NCC(c3ccccc3)N(C)C)c3ccccc3n2)cc1OC (stereo not given)	-29%	18µM*	14%	i	18µM*	i
Cc1ccc(C)c(OCCC(=O)Nc2cccc(S(=O)(=O)N3CCCCC3)c2)c1	.	-1%	.	15µM*	13%	i
Cc1ccc(CN2C(=O)c3ccccc3S(=O)(=O)c3ccc(C(=O)OCC4CCCO4)cc32)cc1 (stereo not given)	.	.	.	i	.	i
O=C(C1CCN(S(=O)(=O)N2CCC3(CC2)OCCO3)CC1)N1CCN(Cc2ccccc2)CC1	4%	5.8µM*	-6%	i	?	i
COC1=CC(=O)OC(c2ccc(C(F)(F)F)cc2)C1 (stereo not given)	.	.	.	i	.	i
Cc1cc(Nc2cccc(C(=O)O)c2)n2ncnc2n1	-1%	?	7%	i	0%	i
SMILES	RORgamma inh	SW480 rereplic	VP16 counter	KB-V1 MDR tox	MCF10A rereplic	KB-3-1 cytotox
COc1ccc(CCNC(=O)CN(c2ccccc2)S(=O)(=O)N(C)C)cc1OC	.	.	.	i	.	i
COc1ccc(C(C)=O)cc1COC(=O)C1CCN(C(=O)c2ccc(Cl)cc2)CC1	.	-1%	.	i	0%	i
CC1(C)Oc2ccc3ccc(=O)oc3c2/C(=C/NC2CCCCC2)C1=O	5%	?	4%	?	15µM*	i
CCCCCC1CCC(c2ccc(/C(N)=N/O)cc2)CC1 (stereo not given)	-10%	2.3µM*	-7%	i	?	i
CCOC(=O)/C=C(\C)Sc1cc(O)c2ccccc2c1O	11µM*	17%	?	i	?	i
CCCCNC(=O)c1sc(=S)n(-c2ccccc2OC)c1N	2%	-1%	-3%	21µM*	10%	i
COc1ccc(-c2n[nH]c(C)c2-c2ccc(Cl)cc2)c(O)c1OC	7.1µM*	5%	7.1µM*	?	18µM*	?
CCOc1ccc(S(=O)(=O)NCc2ccccn2)cc1	2%	-8%	-7%	i	5%	i
CCCN(CCC)c1nc(-c2ccccn2)nc2ccccc12	3.5µM*	10µM*	5µM*	2.9µM*	21µM*	4.6µM*
Cc1cc(Br)ccc1OCC(=O)NNC(=O)c1cnccn1	8.9µM*	0%	?	i	-9%	i
Cc1ccc(OCc2nc3ccccc3n2C(C(=O)NC(C)(C)C)c2ccncc2)cc1 (stereo not given)	.	.	.	?	.	i
COc1ccccc1N1CCN(C(=O)c2cc(-c3ccc4c(c3)OCO4)on2)CC1	6%	0%	0%	16µM*	2%	i
COC(=O)c1c(NC(=O)c2ccco2)sc2c1C(C(=O)OC)CC2 (stereo not given)	6%	15%	6%	18µM*	23%	i
Cc1ccccc1-n1c(=O)n(Cc2ccco2)c(=O)c2[nH]cnc21	9%	-5%	0%	i	-2%	i
O=C1Cc2cc(S(=O)(=O)N3CCN(c4ccc([N+](=O)[O-])cc4)CC3)ccc2N1	.	.	.	i	.	i
CCOC(=O)c1ccccc1NC(=O)c1cnc(N2CCOCC2)c2ccccc12	.	.	.	i	.	i
Cc1ccc(-c2nnc(Nc3cccc(Cl)c3)c3ccccc23)cc1S(=O)(=O)NCC1CCCO1 (stereo not given)	.	.	.	i	.	i
